# Hits are enriched below; roughly 19% of the tested compounds scored in any of these assays.
# HT1080-NT tox – kills 2HG-producing HT-1080-NT fibrosarcoma cells | HT-1080-NT fibrosarcoma viability, CellTiter-Glo ATP luminescence, 48 h | Potency, µM (titrated, usually from 46.1 µM), most hits filed as cytotoxic | 360,000 compounds, 1.6% hits;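 further: NT is the 2HG producing partner of a matched IDH1 knockdown line; nearly all actives have a fitted effect of over 55% in size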
#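 Viability of the 2HG-overproducing fibrosarcoma line after 48 hours of compound exposure at 37 degrees C was determined by luminescence with CellTiter-Glo, and concentration-effect curves were then fitted and categorized.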
# HT1080 IDH1KD tx – toxicity to HT-1080 IDH1 knockdown cells (counter line) | HT-1080 IDH1 knockdown viability, ATP luminescence, 48 h | Potency, µM (titrated, usually from 46.1 µM), actives largely listed as cytotoxic | 360,000 compounds, 2% hits | AID 686971
#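 IDH1KD HT-1080 cells, 750/well, RPMI + 5% FBS; compound pinned after 2 h settling; 48 h, 37 °C; CellTiter-Glo luminescence; % activity normalised to DMSO and no-cell wells; curves fitted, classed by r2 and efficacy.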
# TDP1 cell CPT – DT40-hTDP1 cell growth loss with CPT | chicken DT40 Tdp1-/-;hTDP1 cells + 20 nM CPT, ATP luminescence, 48 h | Potency, µM (doses to about 46.2 µM), usual class: inhibitors | 420,000 compounds, 12% hits; further: nearly all actives have a fitted effect of over 55% in size
#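 Cell growth measured by CellTiter-Glo luminescence after a minimum 48 h, 37 C compound exposure with 20 nM CPT in Tdp1-knockout DT40 cells stably expressing hTDP1, seeded 400/well; qHTS titration format.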
# ELG1 DNA repair – ELG1-dependent DNA repair inhibition; AID 504467; HEK293T ELG1-luciferase reporter, luminescence, 16 h; DNA damage induced by 5-fluorouridine; 330,000 compounds, 2.3% hits; Potency, µM (highest dose often 46.1 µM), usual class: inhibitors; further: nearly all actives have a fitted effect of over 55% in size
#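 Quantitative HTS, concentration-response format. 2,000 cells/well co-treated with 5-fluorouridine and compound, 16 hr in 5% CO2 at 37 °C; ONE-Glo luminescence read after 30 min.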
# IL-1B inflam inh – inflammasome signaling inhibition, IL-1 beta readout; THP-1 LPS/ATP IL-1B secretion, AlphaLISA, 16 h; stronger effect = lower value; activity change, % at 57.5 µM; 360,000 compounds, 4.7% hits; AID 743279; in the data active means activity change below about -50%; inconclusive means mostly about -30% to -49%
#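 Secreted IL-1B measured by AlphaLISA bead assay after 16 h compound exposure of THP-1 cells; compounds (final up to 57.5 uM) added 1 h before LPS (250 ng/mL) and ATP (1.25 mM) stimulation; lower signal means less secretion.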
# DT40 TDP1 no CPT – qHTS for Inhibitors of human tyrosyl-DNA phosphodiesterase 1 (TDP1): qHTS in cells in absence of CPT; DT40 Tdp1-/- hTDP1 cells, no CPT, ATP luminescence, 48 h; Potency, µM (series often up to 46.2 µM), usual class: inhibitors; 420,000 compounds, 15% hits; AID 686978, 2013; further: nearly all actives have a fitted effect of over 55% in size
#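 Compound effects on proliferation are scored in DT40 Tdp1-/-;hTDP1 cells in the absence of CPT. ATP levels (CellTiter-Glo luminescence) are recorded after a ≥48 hr, 37 °C incubation.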
# A number is an active result; 0 = inactive; ? = inconclusive; - = not tested or not shown; [ ] = another dose, or the depositor's remark. Unless noted, the call rests on the fitted dose curve; in most records, active means well fitted curve in the direction sought with a large enough effect; inconclusive means small, poorly fitted or top-dose-only effect, or another doubt; inactive means no such curve, though single readings can be large; an effect the other way counts as inactive or inconclusive.
SMILES,HT1080-NT tox,HT1080 IDH1KD tx,TDP1 cell CPT,ELG1 DNA repair,IL-1B inflam inh,DT40 TDP1 no CPT
COc1ccc(-c2c3c(nc4sc(C(=O)Nc5cccc(OC)c5)c(N)c24)CC(C)(C)CC3=O)cc1,-,-,?,-,-,13µM
CCc1ccc(NC(=O)CC2C(=O)N(c3cccc(OC)c3)C(=O)N2Cc2ccc(F)cc2)cc1 (stereo not given),-,-,23µM,-,-,18µM
COc1cccc(-c2cc(N(C)Cc3ccco3)ncn2)c1,-,-,0,-,-,0
CSCCC(c1nnnn1C1CCCC1)N1CCN(C/C=C/c2ccccc2)CC1 (stereo not given),0,0,?,-,0,?
Cc1cccc(CCNC(=O)CCc2c(C)nc3c(-c4ccc(F)cc4)c(C)nn3c2C)c1,-,-,?,-,-,9.2µM
Cc1cc2cc(CN(Cc3nnnn3C3CCCCC3)CC3CCCO3)c(=O)[nH]c2cc1C (stereo not given),0,0,?,0,-66,?
CCOC(=O)c1cc(-c2ccc(OC)cc2)n(CCC(=O)Nc2ccccc2OC)c1C,-,-,15µM,-,-,21µM
CC(=O)c1ccc(S(=O)(=O)N2CCN(c3ccnc4cc(Cl)ccc34)CC2)cc1,0,0,8.2µM,-,?,7.3µM
CCCS(=O)(=O)NC(=O)C1(C)CCN(C(=O)c2cc(C)n(C(C)(C)C)n2)C1 (stereo not given),0,0,0,-,0,0
CCn1c(/C=C/c2ccccc2)nc2ccccc21,?,?,?,?,0,25.9µM
CC1CCCCN1S(=O)(=O)c1ccc(C(=O)Nc2nnc(C3CC3)o2)cc1 (stereo not given),0,?,16µM,0,0,?
COc1ccc(C(=O)c2oc3ccccc3c2NC(C)=O)cc1,0,0,?,?,0,?
Cc1ccc2c(C)c(C(=O)N(Cc3ccc(N(C)C)cc3)Cc3ccco3)oc2c1C,-,-,?,-,-,13µM
Nc1cc2c(cc1N)-c1ccccc1C2,0,0,?,-,-51.8,16.4µM
COc1ccc(-n2c(SCC(=O)NNC(=O)c3ccc(C)cc3)nnc2-c2ccncc2)cc1,0,0,0,0,0,0
O=C(NCCc1ccc(Cl)cc1)C1CCN(Cc2cc3ccccc3n2Cc2ccccc2)CC1,-,-,23µM,-,-,18µM
Cc1cccc(NC(=O)CN(C)C(=O)Cc2ccc(-c3ccccc3)cc2)c1C,0,0,?,-,0,0
COc1ccc(N2CCN(C(=O)c3cc(-c4ccc(C)c(F)c4)on3)CC2)cc1,-,-,0,-,-,0
Nc1c(C(=O)CSc2n[nH]c(-c3ccccc3)n2)c(=O)[nH]c(=O)n1C1CC1,0,0,0,0,0,0
CCOC(=O)C1CCCCN1S(=O)(=O)c1csc(C(N)=O)c1 (stereo not given),-,-,0,-,-,0
O=C(Nc1ccccn1)c1ccc2ccccc2c1O,0,0,0,?,0,14.6µM
CN(Cc1ccccc1)C(=O)c1cccc(NC(=O)Cc2ccc(NC(=O)C3CCN(C(=O)C4CCCC4)CC3)cc2)c1,0,0,?,-,0,?
CCCCOc1ccc(C2C(=O)N(C3CCCCC3)CC(=O)N2C2CCCCC2)cc1 (stereo not given),-,-,0,-,-,0
COc1cc(NC(=O)c2ccc(Cl)cc2)c(OC)cc1NC(=O)CN1CCCCC1,?,?,?,?,-84,18µM
COc1ccc(C(=O)c2c(-c3ccc(OC)cc3)oc3ccc(-c4ccc(OC)nc4)cc23)cc1,0,0,?,-,0,?
SMILES,HT1080-NT tox,HT1080 IDH1KD tx,TDP1 cell CPT,ELG1 DNA repair,IL-1B inflam inh,DT40 TDP1 no CPT
COc1ccc(S(=O)(=O)N2CCOCC2)cc1NC(=O)Cc1ccccc1Cl,0,0,0,0,0,0
O=C(Cc1cccc2ccccc12)N/N=C/c1ccc(Sc2cccc3cccnc23)o1,-,-,-,16µM,-,-
Cc1cc(C)c(CN2CCN(C(=O)CC[C@H]3O[C@@H](n4ccc(=O)[nH]c4=O)[C@H](O)[C@@H]3O)CC2)c(C)c1,0,0,0,-,0,?
C[C@H](NC(=O)OC(C)(C)C)C(=O)NCC1CCC(C(=O)N[C@@H](Cc2ccccc2)C(=O)O)CC1 (stereo not given in full),0,0,0,?,0,0
COc1ccc(OC)c(-c2csc(NC(=O)Cc3ccccc3F)n2)c1,0,0,?,?,-62,?
COc1cccc(CN(C(=O)c2oc3cc(C)ccc3c2C)C2CCS(=O)(=O)C2)c1 (stereo not given),-,-,?,-,-,18.4µM
CC1(C(=O)NS(=O)(=O)c2ccccc2)CCN1C(=O)CC1CCCCC1 (stereo not given),0,0,0,-,0,0
O=S(=O)(c1ccc2[nH]c3c(c2c1)CCCCC3)N1CCN(c2cccc(Cl)c2)CC1,-,-,18µM,-,-,12µM
CC(C)c1cc(C(=O)NCCc2cccs2)c(N)s1,0,0,?,-,0,?
NC1CCc2ccccc21 (stereo not given),-,-,0,-,-,?
COc1ccc(OC)c(C2CC(c3c(-c4ccccc4)c4cc(Cl)ccc4[nH]c3=O)=NN2S(C)(=O)=O)c1 (stereo not given),0,?,?,5.17µM,0,?
Cc1ccc(CSC2=Nc3ccccc3C3=NC(CCC(=O)N4CCN(c5ccccc5)CC4)C(=O)N23)cc1 (stereo not given),-,-,21µM,-,-,21µM
Cc1[nH]n(-c2ccccc2)c(=O)c1C(c1ccccc1[N+](=O)[O-])C(C#N)C#N (stereo not given),0,0,?,0,0,?
CSc1ccccc1C(=O)NCC(c1ccco1)N1CCCCC1 (stereo not given),0,?,0,0,0,0
CCOc1cc(/C=C2\C(=O)N(c3ccc(C(N)=O)cc3)N=C2C)ccc1OC(=O)c1cccs1,?,0,15µM,0,0,23µM
OC(CNCc1ccc(F)cc1)(c1ccccc1)c1ccc(F)cc1 (stereo not given),0,0,?,0,?,?
COCCNC(=S)N=Nc1c(O)[nH]c2ccc([N+](=O)[O-])cc12,0,26µM,0,0,0,?
Cc1cccc(/C=C/c2cccs2)n1,-,-,1.12µM,-,-,0.631µM
CC(C)C1Oc2ccccc2N(CC(=O)N(Cc2ccccn2)CC2CCCO2)C1=O (stereo not given),0,0,0,0,0,?
CN(CC(=O)Nc1ccc(Cl)c(C(F)(F)F)c1)C(=O)CCN1C(=O)C2CC=CCC2C1=O (stereo not given),0,0,9.2µM,?,0,?
Cc1ccc(C2c3c(oc4ccccc4c3=O)C(=O)N2c2ccc(C)cn2)cc1 (stereo not given),-,-,0,-,-,0
O=C(/C=C\c1ccccc1OC(=O)c1ccccc1F)c1cc2ccccc2o1,16µM,?,8.2µM,?,-104,15µM
